# Assay results: article PMC4336329 (PLoS ONE, 2015)
# In all, about 310,000 compounds went through this assay and about 14,000 (4.5%) showed an effect of 50% or more. Effects have a minus sign here. Only a selection was taken, and strong results are over-represented in it overall.
# Biological target: human ether-à-go-go-related gene (hERG) potassium channel (human, UniProt Q12809)
# Experiment: primary screen, population patch clamp on CHO cells stably expressing hERG; higher = less effect of the substance
# 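Note: peak tail current of the secondary pulse compared with the same well before compound.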
# Sequence of human ether-à-go-go-related gene (hERG) potassium channel (Q12809 whole entry, looked up): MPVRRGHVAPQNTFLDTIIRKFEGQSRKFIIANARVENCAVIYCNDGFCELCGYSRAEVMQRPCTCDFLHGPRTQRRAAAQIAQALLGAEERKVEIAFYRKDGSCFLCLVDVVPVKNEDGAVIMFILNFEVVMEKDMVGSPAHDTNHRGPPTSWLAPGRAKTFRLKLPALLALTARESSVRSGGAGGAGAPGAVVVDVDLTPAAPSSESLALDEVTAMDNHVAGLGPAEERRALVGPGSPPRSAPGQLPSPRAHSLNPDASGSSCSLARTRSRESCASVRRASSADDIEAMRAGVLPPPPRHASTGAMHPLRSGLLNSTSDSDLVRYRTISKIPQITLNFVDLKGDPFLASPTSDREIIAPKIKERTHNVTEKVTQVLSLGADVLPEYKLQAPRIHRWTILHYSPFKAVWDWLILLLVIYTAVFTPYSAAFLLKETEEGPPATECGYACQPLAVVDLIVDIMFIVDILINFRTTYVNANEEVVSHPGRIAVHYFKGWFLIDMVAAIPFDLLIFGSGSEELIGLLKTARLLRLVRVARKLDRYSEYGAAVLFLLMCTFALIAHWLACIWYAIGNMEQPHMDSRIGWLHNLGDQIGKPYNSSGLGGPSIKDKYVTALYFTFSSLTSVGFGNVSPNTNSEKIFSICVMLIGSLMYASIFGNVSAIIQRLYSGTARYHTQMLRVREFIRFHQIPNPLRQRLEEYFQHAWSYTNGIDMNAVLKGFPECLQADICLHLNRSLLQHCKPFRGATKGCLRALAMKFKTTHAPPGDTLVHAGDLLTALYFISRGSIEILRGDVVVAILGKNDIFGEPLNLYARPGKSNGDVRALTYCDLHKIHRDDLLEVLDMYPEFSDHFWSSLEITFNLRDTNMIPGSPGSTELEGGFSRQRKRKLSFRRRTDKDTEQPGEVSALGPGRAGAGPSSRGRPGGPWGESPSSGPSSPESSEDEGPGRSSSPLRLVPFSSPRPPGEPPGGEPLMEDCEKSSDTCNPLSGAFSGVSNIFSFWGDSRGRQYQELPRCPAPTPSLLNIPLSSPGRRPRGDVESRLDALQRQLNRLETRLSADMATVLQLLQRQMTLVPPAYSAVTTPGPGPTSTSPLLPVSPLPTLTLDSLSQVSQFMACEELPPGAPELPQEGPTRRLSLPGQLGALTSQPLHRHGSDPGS
row,SMILES,"hERG current change (%, negative = inhibition) at 10uM"
1,CCOC(=O)C1CCN(C(=O)COc2cc(C)c(Br)c(C)c2)CC1,-43.2%
2,COc1cc2c(cc1OC)CN(CCC(C)c1ccc(Cl)cc1)CC2.O=C(O)/C=C\C(=O)O (stereo not shown),-72.1%
3,CSCCC(NS(=O)(=O)c1ccc(Cl)cc1)C(=O)OCc1c(Cl)cccc1Cl (stereo not shown),6.45%
4,CCC(=O)Nc1sc2c(c1C(=O)OC)CCN(Cc1ccccc1)C2.Cl,-62.9%
5,CCOC(=O)c1ccc(NC(=O)c2ccc(NC(=O)C3CCCO3)cc2)cc1 (stereo not shown),17%
6,OC(C#CCN1CCCC1)(c1ccccc1)c1cccc(F)c1 (stereo not shown),-16.7%
7,O=C(NN1C(=O)c2ccccc2C1=O)c1ccncc1,10.4%
8,Br.CCS(=O)CCSC(=N)N (stereo not shown),19.2%
9,O=C(c1cccc(S(=O)(=O)N2CCN(c3ccc(F)cc3)CC2)c1)N1CCCCCCC1,-45.2%
10,Cc1cccc(-c2nc(CNC(=O)c3ccco3)cs2)c1,-57.9%
11,COc1ccc(N(C)C(=O)c2cc3c(s2)-c2ccc(Cl)cc2S(=O)(=O)C3)c(OC)c1,-58.5%
12,CCOC(=O)C1(CCc2ccccc2)CCN(Cc2ccccn2)CC1,-74.3%
13,CCOc1ccc(NC(=O)CCN2CCN(S(=O)(=O)c3ccc(OC)cc3)CC2)cc1,-28.8%
14,CCNc1nc(C(=O)O)nc(N2CCOCC2)n1,10.7%
15,CCOc1ccc(C(=O)CN2CCN(S(=O)(=O)c3ccc(OC)cc3)CC2)cc1,-61.7%
16,O=C(c1ccc(Cl)c(S(=O)(=O)Nc2ccc(F)cc2)c1)N1CCN(c2ccccn2)CC1,-33.9%
17,N#Cc1cccc(S(=O)(=O)NCC(=O)NCc2ccc3c(c2)OCO3)c1,5.51%
18,O=C(NCC(=O)N(c1ccc(F)cc1)C(C(=O)NC1CCCC1)c1cccnc1)c1cccs1 (stereo not shown),7.21%
19,O=C(CN1CCOCC1)N/N=C/c1ccc(-c2ccc(C(=O)O)cc2)o1,-12%
20,COC(CNC(=O)c1cn(C)c2ccc(S(=O)(=O)N(C)C3CCCCC3)cc2c1=O)OC,-21.5%
21,CN(C)CCN(C)Cc1c2ccccc2c(CN(C)CCN(C)C)c2ccccc12,0.802%
22,Cc1ccc(Cn2ccc(NC(=O)c3cc(-c4ccc(Cl)cc4)on3)n2)cc1,17.3%

row,SMILES,"hERG current change (%, negative = inhibition) at 10uM"
1,O=C(CN1CCC(NC(=O)Nc2ccc(F)cc2)CC1)Nc1ccccc1[N+](=O)[O-],-51%
2,O=c1c2ccccc2nc(-c2ccccc2)n1Cc1ccc(Cl)cc1,-15.7%
3,CCOc1ccc(CNC(=O)CCS(=O)(=O)Cc2cccc(Cl)c2)cc1OC,-12.1%
4,COc1ccc2oc(C(=O)OC(C)C(=O)N3CCC(C)CC3)c(C)c2c1 (stereo not shown),-5.44%
5,C/C=C(\C)C(=O)OC1c2c(ccc3ccc(=O)oc23)OC(C)(C)C1OC(C)=O (stereo not shown),-72.5%
6,C[C@H](NS(=O)(=O)c1ccc2c(c1)OCCCO2)C(=O)N1CCN(c2ccc(F)cc2)CC1,-34.8%
7,NC(=O)COC(=O)c1ccccc1OCc1ccccc1,18.3%
8,O=[N+]([O-])c1ccc(C(O)C[n+]2ccccc2)cc1.[I-] (stereo not shown),12%
9,COc1ccc(C2C(C(=O)N3CCCC3)CC(=O)N2c2ccc(OC)cc2)cc1 (stereo not shown),0.91%
10,CCN(CC)C(=O)Cn1cc(C(=O)C(=O)N2CCN(c3ccc([N+](=O)[O-])cc3)CC2)c2ccccc21,-65.8%
11,Cc1ccc(OCC(=O)Nc2ccc3c(c2)nc(CCN2CCCCC2)n3C)cc1,-82.3%
12,CC1CN(C(=O)c2ccccc2OCc2ccc(Cl)cc2Cl)CC(C)O1 (stereo not shown),-37.7%
13,COCCNC(=S)N/N=C(\C)c1ccc(C)c([N+](=O)[O-])c1,-26.6%
14,CCOC(=O)Cc1csc(NC(=O)c2cc(=O)c3ccccc3o2)n1,-12.3%
15,COc1ccc(C(=O)NCC(=O)OCc2ccc(F)cc2Cl)cc1OC,-1.96%
16,CCOc1cc(CNCCN(C)C)c(Cl)cc1OCC(=O)NCCc1ccccc1.Cl,-10.8%
17,Cc1ccsc1S(=O)(=O)N1CCCC(CCC(=O)NCc2ccccc2F)C1 (stereo not shown),5.38%
18,Cc1c(O)ccc2c(CN(C)Cc3ccccc3)cc(=O)oc12,10.2%
19,CC1(C)SC2c3ccccc3C(=O)N2[C@@H]1C(=O)NC1CC1 (stereo partly shown),9.97%
20,CC(C)c1ccc(N2CC(C(=O)Nc3nccs3)CC2=O)cc1 (stereo not shown),1.98%
21,CCc1ccc(NC(=O)c2cc(-c3ccc(OC)cc3)on2)cc1,-0.467%
